Seven compounds from ChEMBL document CHEMBL1961873, “Compounds: GSK PKIS; Assays: Nanosyn kinase panel” (2012) can be followed below.

The target in experiment [1] is Mitogen-activated protein kinase 3 (Homo sapiens) (UniProt P27361). As to conditions: at 1 µM.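 Also: values are mean percent inhibition of MAPK3.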
The target in experiment [2] is SRSF protein kinase 3 (Homo sapiens) (UniProt Q9UPE1). The note with it: at 0.1 µM.
Experiment [3] has the same target. The note with it: at 1 µM.
Experiment [4] deals with Mitogen-activated protein kinase 14 (Homo sapiens) (UniProt Q16539). As to conditions: at 0.1 µM.
Experiment [5] shares this target. As to conditions: at 1 µM.
Experiment [6] has as its target Mitogen-activated protein kinase 11 (Homo sapiens) (UniProt Q15759). As to conditions: at 0.1 µM.
For experiment [7] the target is unchanged. As to conditions: at 1 µM.
Experiment [8] concerns the target T1, Mitogen-activated protein kinase 13 (Homo sapiens) (UniProt O15264).
T1 sequence (whole entry): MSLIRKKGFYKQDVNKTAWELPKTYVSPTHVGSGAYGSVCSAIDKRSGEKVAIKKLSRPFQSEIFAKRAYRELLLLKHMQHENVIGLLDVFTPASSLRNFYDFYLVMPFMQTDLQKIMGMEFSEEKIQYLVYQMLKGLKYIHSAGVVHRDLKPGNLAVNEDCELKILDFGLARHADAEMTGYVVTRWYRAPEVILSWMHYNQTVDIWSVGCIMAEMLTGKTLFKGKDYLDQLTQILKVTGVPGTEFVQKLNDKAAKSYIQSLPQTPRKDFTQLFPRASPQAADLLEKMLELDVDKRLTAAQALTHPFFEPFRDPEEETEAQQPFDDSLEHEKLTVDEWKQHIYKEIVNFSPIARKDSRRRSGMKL
As to conditions: at 0.1 µM.

Experiment [9] has as its target T1, Mitogen-activated protein kinase 13 (Homo sapiens). The note with it: at 1 µM.
Experiment [10] has as its target T2, Mitogen-activated protein kinase 12 (Homo sapiens) (UniProt P53778).
T2 sequence (whole entry): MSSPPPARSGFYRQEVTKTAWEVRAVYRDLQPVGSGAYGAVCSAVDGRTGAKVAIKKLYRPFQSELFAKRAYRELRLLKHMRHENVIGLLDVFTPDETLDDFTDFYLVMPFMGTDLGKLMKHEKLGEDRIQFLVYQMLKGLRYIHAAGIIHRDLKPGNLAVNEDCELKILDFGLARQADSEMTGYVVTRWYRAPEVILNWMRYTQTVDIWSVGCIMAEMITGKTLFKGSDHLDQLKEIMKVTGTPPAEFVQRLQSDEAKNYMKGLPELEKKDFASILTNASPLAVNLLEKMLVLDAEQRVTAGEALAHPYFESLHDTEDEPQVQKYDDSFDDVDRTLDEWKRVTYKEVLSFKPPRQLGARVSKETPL
As to conditions: at 0.1 µM.

Experiment [11] has as its target T2, Mitogen-activated protein kinase 12 (Homo sapiens). As to conditions: at 1 µM.
Experiment [12] addresses SRSF protein kinase 1 (Homo sapiens) (UniProt Q96SB4). As to conditions: at 0.1 µM.
Experiment [13] shares this target. The note with it: at 1 µM.
Experiment [14] deals with Phosphatidylinositol 4,5-bisphosphate 3-kinase catalytic subunit alpha isoform (Homo sapiens) (UniProt P42336). As to conditions: at 0.1 µM.
For experiment [15] the target is unchanged. As to conditions: at 1 µM.
Experiment [16] addresses T3, Phosphatidylinositol 4,5-bisphosphate 3-kinase catalytic subunit delta isoform (Homo sapiens) (UniProt O00329).
T3 sequence (whole entry): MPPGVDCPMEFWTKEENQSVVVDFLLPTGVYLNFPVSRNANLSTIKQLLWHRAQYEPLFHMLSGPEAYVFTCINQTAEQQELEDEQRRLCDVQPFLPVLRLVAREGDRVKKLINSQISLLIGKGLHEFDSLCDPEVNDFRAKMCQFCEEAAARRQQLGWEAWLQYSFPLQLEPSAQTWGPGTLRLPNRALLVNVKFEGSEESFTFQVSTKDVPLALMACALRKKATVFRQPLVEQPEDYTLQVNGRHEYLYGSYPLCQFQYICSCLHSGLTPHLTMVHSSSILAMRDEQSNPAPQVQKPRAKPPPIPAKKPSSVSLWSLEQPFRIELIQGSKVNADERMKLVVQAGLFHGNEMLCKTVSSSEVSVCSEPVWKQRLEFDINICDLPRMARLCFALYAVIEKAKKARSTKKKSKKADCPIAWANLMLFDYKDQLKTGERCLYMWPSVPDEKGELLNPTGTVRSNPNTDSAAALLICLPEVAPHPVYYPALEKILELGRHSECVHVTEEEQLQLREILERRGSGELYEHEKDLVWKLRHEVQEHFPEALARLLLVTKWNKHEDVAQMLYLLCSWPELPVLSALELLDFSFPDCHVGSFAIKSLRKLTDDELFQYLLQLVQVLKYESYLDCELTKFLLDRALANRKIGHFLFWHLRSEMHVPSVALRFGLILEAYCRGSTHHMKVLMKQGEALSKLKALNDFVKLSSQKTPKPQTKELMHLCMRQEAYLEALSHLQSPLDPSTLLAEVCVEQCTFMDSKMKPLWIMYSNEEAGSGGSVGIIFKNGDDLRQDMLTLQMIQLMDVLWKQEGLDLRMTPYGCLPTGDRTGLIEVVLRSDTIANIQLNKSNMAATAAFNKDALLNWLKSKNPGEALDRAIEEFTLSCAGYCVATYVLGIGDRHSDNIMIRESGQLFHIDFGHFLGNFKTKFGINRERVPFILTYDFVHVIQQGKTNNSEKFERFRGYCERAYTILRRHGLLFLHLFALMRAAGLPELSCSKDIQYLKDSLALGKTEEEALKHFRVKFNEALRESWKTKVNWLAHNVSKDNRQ
As to conditions: at 0.1 µM.

For experiment [17], the target named is T3, Phosphatidylinositol 4,5-bisphosphate 3-kinase catalytic subunit delta isoform (Homo sapiens). As to conditions: at 1 µM.
The target in experiment [18] is Phosphatidylinositol 4-kinase beta (Homo sapiens) (UniProt Q9UBF8). As to conditions: at 0.1 µM.
The target is the same in experiment [19]. The note with it: at 1 µM.
In experiment [20] the target is Sphingosine kinase 1 (Homo sapiens) (UniProt Q9NYA1). The note with it: at 0.1 µM.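 Also: mean percent inhibition of SPHK1 activity, measured within the GSK PKIS screening panel.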
Chain of Sphingosine kinase 1 (Homo sapiens) (Q9NYA1 whole entry): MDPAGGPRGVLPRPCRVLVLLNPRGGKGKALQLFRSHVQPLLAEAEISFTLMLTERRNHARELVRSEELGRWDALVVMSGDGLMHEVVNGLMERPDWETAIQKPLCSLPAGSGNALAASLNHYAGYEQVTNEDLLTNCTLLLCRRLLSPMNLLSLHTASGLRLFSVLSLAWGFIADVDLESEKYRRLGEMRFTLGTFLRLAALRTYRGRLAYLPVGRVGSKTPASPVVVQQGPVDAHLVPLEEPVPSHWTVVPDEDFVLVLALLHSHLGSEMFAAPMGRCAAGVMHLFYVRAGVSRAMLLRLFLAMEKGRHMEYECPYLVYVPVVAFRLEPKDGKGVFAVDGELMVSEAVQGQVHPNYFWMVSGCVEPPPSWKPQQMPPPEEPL

Chain of SRSF protein kinase 3 (Homo sapiens) (Q9UPE1 whole entry): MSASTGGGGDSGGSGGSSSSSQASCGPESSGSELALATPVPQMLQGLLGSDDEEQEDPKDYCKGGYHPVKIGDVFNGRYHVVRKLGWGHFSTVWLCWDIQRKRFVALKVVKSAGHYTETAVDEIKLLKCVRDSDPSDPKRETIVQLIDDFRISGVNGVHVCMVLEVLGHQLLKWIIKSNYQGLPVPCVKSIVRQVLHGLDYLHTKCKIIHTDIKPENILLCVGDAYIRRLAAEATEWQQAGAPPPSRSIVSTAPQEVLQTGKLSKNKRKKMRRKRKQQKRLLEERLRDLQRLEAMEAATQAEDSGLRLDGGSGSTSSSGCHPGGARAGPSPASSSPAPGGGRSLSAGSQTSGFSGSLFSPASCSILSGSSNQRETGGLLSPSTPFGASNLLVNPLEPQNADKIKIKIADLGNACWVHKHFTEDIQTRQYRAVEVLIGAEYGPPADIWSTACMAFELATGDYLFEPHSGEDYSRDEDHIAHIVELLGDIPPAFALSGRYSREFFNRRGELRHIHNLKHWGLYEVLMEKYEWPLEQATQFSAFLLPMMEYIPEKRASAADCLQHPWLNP
Chain of Phosphatidylinositol 4-kinase beta (Homo sapiens) (Q9UBF8 2-816 limits assumed): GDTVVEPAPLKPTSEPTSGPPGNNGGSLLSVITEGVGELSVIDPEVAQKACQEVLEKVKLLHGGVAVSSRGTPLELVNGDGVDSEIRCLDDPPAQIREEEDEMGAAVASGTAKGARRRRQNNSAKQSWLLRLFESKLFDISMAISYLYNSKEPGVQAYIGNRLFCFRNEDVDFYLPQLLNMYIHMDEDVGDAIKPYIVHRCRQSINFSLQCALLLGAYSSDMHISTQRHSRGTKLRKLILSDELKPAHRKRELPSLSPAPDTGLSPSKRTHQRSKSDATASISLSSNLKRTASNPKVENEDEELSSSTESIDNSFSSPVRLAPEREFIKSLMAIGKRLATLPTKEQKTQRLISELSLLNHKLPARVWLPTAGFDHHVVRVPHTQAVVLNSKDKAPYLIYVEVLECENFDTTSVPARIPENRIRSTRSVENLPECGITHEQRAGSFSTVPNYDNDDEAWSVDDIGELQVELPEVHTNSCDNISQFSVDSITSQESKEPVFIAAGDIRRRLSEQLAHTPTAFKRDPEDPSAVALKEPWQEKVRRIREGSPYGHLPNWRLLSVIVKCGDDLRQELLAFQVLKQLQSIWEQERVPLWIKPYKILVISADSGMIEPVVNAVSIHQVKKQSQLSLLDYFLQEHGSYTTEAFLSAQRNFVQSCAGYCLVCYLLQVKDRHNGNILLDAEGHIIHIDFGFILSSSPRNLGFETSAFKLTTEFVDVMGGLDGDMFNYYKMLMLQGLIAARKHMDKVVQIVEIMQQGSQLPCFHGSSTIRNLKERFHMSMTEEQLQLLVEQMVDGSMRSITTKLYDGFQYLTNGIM
Chain of Mitogen-activated protein kinase 14 (Homo sapiens) (Q16539 whole entry): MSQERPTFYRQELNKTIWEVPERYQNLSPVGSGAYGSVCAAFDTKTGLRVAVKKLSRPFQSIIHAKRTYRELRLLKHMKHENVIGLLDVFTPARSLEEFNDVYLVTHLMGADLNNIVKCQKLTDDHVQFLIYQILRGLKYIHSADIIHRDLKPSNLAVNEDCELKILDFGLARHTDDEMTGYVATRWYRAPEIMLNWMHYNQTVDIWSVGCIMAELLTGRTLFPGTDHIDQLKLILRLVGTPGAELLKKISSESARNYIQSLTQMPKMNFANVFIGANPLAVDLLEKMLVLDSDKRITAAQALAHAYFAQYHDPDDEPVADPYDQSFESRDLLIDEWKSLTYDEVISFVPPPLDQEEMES
Chain of Mitogen-activated protein kinase 11 (Homo sapiens) (Q15759 whole entry): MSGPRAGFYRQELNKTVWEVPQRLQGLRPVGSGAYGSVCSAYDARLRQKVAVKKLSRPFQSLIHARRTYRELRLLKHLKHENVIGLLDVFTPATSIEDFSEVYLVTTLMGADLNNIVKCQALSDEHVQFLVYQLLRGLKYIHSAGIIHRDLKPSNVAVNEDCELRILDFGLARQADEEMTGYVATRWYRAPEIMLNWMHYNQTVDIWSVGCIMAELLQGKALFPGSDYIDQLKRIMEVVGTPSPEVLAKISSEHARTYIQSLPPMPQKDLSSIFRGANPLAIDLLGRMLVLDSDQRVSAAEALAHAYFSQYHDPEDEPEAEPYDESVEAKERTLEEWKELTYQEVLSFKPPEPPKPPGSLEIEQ
Chain of Mitogen-activated protein kinase 3 (Homo sapiens) (P27361 whole entry): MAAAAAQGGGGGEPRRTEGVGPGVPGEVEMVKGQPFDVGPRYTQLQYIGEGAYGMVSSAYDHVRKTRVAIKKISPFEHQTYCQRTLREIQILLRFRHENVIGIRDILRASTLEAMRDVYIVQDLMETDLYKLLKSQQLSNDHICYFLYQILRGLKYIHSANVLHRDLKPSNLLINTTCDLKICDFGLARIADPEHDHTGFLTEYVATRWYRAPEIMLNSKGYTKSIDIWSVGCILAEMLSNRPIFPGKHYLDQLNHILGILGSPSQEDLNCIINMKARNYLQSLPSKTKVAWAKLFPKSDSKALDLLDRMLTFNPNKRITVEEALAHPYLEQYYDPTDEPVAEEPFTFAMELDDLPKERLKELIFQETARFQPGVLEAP
Chain of SRSF protein kinase 1 (Homo sapiens) (Q96SB4 whole entry): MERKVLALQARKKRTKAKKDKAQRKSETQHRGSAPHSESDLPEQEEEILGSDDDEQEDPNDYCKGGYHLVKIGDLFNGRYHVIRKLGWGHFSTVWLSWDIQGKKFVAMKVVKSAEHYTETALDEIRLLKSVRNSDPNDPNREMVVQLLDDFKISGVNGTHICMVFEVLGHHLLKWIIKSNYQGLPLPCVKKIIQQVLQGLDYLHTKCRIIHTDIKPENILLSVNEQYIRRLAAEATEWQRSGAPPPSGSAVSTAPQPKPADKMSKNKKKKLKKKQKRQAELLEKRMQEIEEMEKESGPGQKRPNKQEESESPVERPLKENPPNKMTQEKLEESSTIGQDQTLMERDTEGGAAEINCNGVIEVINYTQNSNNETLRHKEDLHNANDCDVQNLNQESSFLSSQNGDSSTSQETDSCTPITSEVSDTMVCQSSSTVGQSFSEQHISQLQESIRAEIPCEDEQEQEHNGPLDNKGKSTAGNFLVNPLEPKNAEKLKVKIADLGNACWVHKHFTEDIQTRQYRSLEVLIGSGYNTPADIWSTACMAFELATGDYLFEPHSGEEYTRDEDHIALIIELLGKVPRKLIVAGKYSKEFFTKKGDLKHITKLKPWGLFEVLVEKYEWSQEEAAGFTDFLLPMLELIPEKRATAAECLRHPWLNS
Chain of Phosphatidylinositol 4,5-bisphosphate 3-kinase catalytic subunit alpha isoform (Homo sapiens) (P42336 whole entry, canonical isoform): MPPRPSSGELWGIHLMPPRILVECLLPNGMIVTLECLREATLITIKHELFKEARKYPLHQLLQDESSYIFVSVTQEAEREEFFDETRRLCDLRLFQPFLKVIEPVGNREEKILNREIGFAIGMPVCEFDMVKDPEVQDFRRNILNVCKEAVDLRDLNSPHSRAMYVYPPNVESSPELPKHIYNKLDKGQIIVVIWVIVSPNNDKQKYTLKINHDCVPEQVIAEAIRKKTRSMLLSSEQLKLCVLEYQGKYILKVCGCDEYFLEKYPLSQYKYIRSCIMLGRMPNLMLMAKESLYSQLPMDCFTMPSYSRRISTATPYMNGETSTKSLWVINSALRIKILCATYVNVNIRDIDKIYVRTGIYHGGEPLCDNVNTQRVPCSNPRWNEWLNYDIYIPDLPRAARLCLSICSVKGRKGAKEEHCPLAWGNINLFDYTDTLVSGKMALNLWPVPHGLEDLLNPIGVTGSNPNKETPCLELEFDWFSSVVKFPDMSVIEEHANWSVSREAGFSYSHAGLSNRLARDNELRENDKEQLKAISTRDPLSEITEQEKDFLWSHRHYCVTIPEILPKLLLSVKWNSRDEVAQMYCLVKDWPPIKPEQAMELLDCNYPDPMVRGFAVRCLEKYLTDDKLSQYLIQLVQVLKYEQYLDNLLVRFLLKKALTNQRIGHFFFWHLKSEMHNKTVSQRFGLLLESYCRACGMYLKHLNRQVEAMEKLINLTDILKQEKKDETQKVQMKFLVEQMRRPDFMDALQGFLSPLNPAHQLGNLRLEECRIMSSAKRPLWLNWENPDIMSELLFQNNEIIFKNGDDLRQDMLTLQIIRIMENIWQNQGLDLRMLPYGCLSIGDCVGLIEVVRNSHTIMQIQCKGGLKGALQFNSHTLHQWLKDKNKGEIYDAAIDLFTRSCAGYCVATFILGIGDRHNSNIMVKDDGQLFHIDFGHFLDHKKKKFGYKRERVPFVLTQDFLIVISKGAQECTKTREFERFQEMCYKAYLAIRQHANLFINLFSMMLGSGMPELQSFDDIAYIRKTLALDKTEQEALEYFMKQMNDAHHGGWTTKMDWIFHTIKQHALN

As for `Cc1ccc(Nc2ccnc(Nc3cccc(C(N)=O)c3)n2)cc1O`, the inhibition was found to be 5.1% in experiment [1]; 0.91% in [2]; 7.12% in [3]; 4.41% in [4]; 28% in experiment [5]; 3.7% in experiment [6]. Also, the inhibition in experiment [7] is 17.7%; in [8] it was -1.12%; in experiment [9], 4.69%; in [10], -1.03%; in [11], 1.74%; in experiment [12], -1.01%. Further, the inhibition in experiment [13] was determined as 1.41%; in experiment [14] it was 1.78%; in experiment [15] it was 3.39%; in [16] it was 2.88%; in experiment [17], 9.7%; in [18], 3.13%. Besides, the inhibition in [19] was determined as 1.94%; in [20], 0.79%.

For `NS(=O)(=O)c1ccc(N/N=C2\C(=O)Nc3ccc(Cl)cc32)cc1`, the inhibition in experiment [1] was 4.54%; in experiment [2], -0.26%; in experiment [3] it was 0.76%; in experiment [4] it was 0.03%; in [5], 4.11%; in experiment [6], 3.71%. Besides, the inhibition in experiment [7] is 5.91%; in experiment [8] it was 1.25%; in experiment [9], 3.33%; in [10], 0.26%; in experiment [11], 2.14%; in experiment [12] it was -1.45%. The inhibition was determined as 0.49% in [13]; 2.11% in experiment [14]; 2.12% in experiment [15]; 0.01% in [16]; 0.13% in experiment [17]; 5.17% in [18]. Moreover, the inhibition in [19] was -1.54%; in experiment [20], 0.4%.

Take `Nc1nccc(C#Cc2cncnc2Nc2ccc(OCc3cccc(F)c3)c(Cl)c2)n1`: the inhibition in experiment [1] is 1.04%; in [2] it was 0.77%; in [3], -0.42%; in experiment [4] it was 2.98%; in experiment [5] it was 7.42%; in experiment [6], 0.46%. In addition, the inhibition was 4.43% in experiment [7]; 1.14% in experiment [8]; 4.65% in experiment [9]; 0.02% in experiment [10]; 3.22% in experiment [11]; -1.73% in [12]. The inhibition in [13] is -2.48%; in experiment [14], 2.82%; in experiment [15], 4.72%; in experiment [16], 1.22%; in experiment [17], 4.71%; in experiment [18] it was -2.78%. The figures for the inhibition in experiment [19] and in experiment [20] were -0.63% and -2.09%, respectively.

With `Cc1nc(-c2ccccc2)n2nc(NCCCN3CCOCC3)ncc12`, the inhibition in [1] was 1.02%; in experiment [2] it was -0.13%; in [3] it was -0.34%; in [4], 3.9%; in experiment [5] it was 3.71%; in experiment [6] it was 1.59%. For the same compound, the inhibition in [7] was 2.11%; in experiment [8], 1.83%; in experiment [9], 1.77%; in experiment [10], 1.57%; in [11], 2.42%; in experiment [12], -2.28%. For the same compound, the inhibition is -2.05% in experiment [13]; 1.91% in experiment [14]; 1.2% in experiment [15]; -0.22% in [16]; 0.85% in [17]; 4.37% in experiment [18]. For the same compound, the inhibition came out at 0.1% in [19] and 0.59% in experiment [20].

On to `COc1ccc2ncnc(Nc3ccc(OCc4ccccc4)cc3)c2c1`, for which the inhibition in experiment [1] was 4.61%; in experiment [2] it was -1.92%; in experiment [3] it was 0.73%; in experiment [4], 5.87%; in [5], 10.2%; in experiment [6] it was 2.79%. Also, the inhibition in experiment [7] was 7.38%; in experiment [8], 0.25%; in [9] it was 1.34%; in experiment [10] it was -0.24%; in experiment [11], 1.88%; in [12] it was -1.2%. In addition, the inhibition is -0.4% in [13]; 2.14% in experiment [14]; 1.05% in experiment [15]; 1.99% in experiment [16]; 2.84% in experiment [17]; 1.57% in [18]. The inhibition in experiment [19] is 1.15%; in [20], -0.95%.

On to `Cc1cc(O)cc(C)c1/C=C/c1cncc(C(=O)N(C)C)c1`, for which the inhibition is 2.75% in [1]; 1.6% in experiment [2]; 2.35% in [3]; 5.83% in [4]; 7.03% in experiment [5]; 3.38% in experiment [6]. In addition, the inhibition in [7] is 8.48%; in experiment [8], 1.6%; in [9] it was 3.68%; in [10] it was 4.71%; in experiment [11] it was 2.68%; in experiment [12], -0.98%. Also, the inhibition in experiment [13] was -1.41%; in experiment [14], 1.77%; in [15], 0.49%; in experiment [16], 1.59%; in experiment [17], 1.73%; in experiment [18], -2.1%. Besides, the inhibition is 0.47% in [19] and -0.11% in experiment [20].

Regarding `O=C1Nc2ccccc2/C1=C/Nc1ccc2[nH]c(=O)[nH]c2c1`, the inhibition was 3.88% in [1]; -2.26% in experiment [2]; -0.78% in experiment [3]; 11.6% in [4]; 11.5% in experiment [5]; 5.12% in [6]. Also, the inhibition in experiment [7] was 9.63%; in experiment [8], 3.8%; in experiment [9] it was 4.97%; in [10], 0.57%; in experiment [11], 3.5%; in experiment [12], -1.11%. In addition, the inhibition in experiment [13] was -0.39%; in experiment [14], 4.42%; in experiment [15], 4.19%; in experiment [16], 1.87%; in [17] it was 2.83%; in experiment [18], -0.1%. Also, the inhibition stood at 2.4% in [19] and 11.5% in experiment [20].
